# About 79,000 compounds went through this panel and 15% of them were active in at least one assay; those are over-represented in the sample as a whole. Activity calls are given as the source filed them. Cut-off read from the data, not from the text of the source: active = growth inhibition above about 70%; inactive = the rest. Where a SMILES comes first, the peptide text is derived from it. [ ]: non-standard residue; d: D form. The star is where a group is joined. Phe(4-NO2) = N[CH](Cc1ccc([N+](=O)[O-])cc1)C(=O)O; Boc = CC(C)(C)OC(=O)*; OtBu = CC(C)(C)O*
# Test: NCI Yeast Anticancer Drug Screen. Data for the bub3 strain (AID 167)
# Details: S. cerevisiae bub3 mutant strain, at 50.0 µM, active compounds read high
# Outline: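 Part of a panel of yeast mutants defective in DNA damage repair or cell cycle regulation. Each strain is grown with compound, and inhibition is calculated relative to solvent-treated cultures.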
row,SMILES,growth inhibition
1,COC1CC2CC1C1COCC21 (centres undefined),-12.4% (inactive)
2,CC(=O)NC(CCC(=O)OC(C)(C)C)C(=O)NC(CCC(=O)OC(C)(C)C)C(=O)NC(Cc1ccc([N+](=O)[O-])cc1)C(=O)NC(CCCCNC(=O)OC(C)(C)C)C(=O)NC(CCCCNC(=O)OC(C)(C)C)C(=O)NCC(=O)O (centres undefined) (Ac-E(OtBu)E(OtBu)[Phe(4-NO2)]K(Boc)K(Boc)G-OH; configuration not given here),-8.2% (inactive)
3,COC(=O)c1nnn(CCc2c[nH]c3ccccc23)c1C(=O)OC,19.8% (inactive)
4,O=c1ccn2c(n1)OC1CC2OC1COC(c1ccccc1)(c1ccccc1)c1ccccc1 (centres undefined),3.6% (inactive)
5,O=C(C(=NC12CC3CC(CC(C3)C1)C2)NNc1ccc([N+](=O)[O-])cc1[N+](=O)[O-])C(Br)C(=O)c1ccccc1 (centres undefined),51.5% (inactive)
6,O=C1CC(c2ccccc2)=NN1c1ccccc1,-23.8% (inactive)
7,COCCNC(=O)/C=C\C(=O)O,12.2% (inactive)
8,C=CCCCC1CCCNC1=O (centres undefined),4.05% (inactive)
9,O=C(NC(=O)c1c(F)cccc1F)Nc1ccc(C(O)(C(F)(F)F)C(F)(F)F)cc1,6% (inactive)
10,Nc1nc(-c2ccc(F)cc2)cc(-c2cc(-c3ccc(F)cc3)nc(N)n2)n1,-7.15% (inactive)
11,CCc1cccc(CC)c1N(C(C)=O)C(C)=O,19.2% (inactive)
12,O=[N+]([O-])c1ccc(CSc2ncnc3c2ncn3C2OC(CO)C(O)C2O)cc1 (centres undefined),-4.05% (inactive)
13,c1ccc(N2CCN(C(c3cccs3)N3CCN(c4ccccc4)CC3)CC2)cc1,-5.5% (inactive)
14,CN(C)CCNC(=O)c1cccc2c(Nc3ccc(S(N)(=O)=O)cc3)c3ccccc3nc12,-23.6% (inactive)
15,CCCCCCCCCCN(CCCCCCCCCC)C(C)C(O)c1ccc2cc(Br)c3ccccc3c2c1 (centres undefined),-12.5% (inactive)
16,CCOC(=O)C1=CC(=O)CC(C)(C)O1,-0.8% (inactive)
17,CCOc1ccc(Cc2ccc3c(c2)OCO3)cc1C,-2.1% (inactive)
18,COc1ccccc1C1(CBr)OCCO1,-3.85% (inactive)
19,N#CC(NCCCNC(C#N)c1ccccc1)c1ccccc1 (centres undefined),-3.9% (inactive)
20,COC(=O)c1nc(=S)[nH]c(C(=O)OC)c1C(=O)c1ccccc1,-25.4% (inactive)

row,SMILES,growth inhibition
1,COc1ccc(CCO)cc1,-31.1% (inactive)
2,CC(C)[C@H]1CC[C@@](C)(C(=O)O)C1,23.4% (inactive)
3,N#C/C(=C\c1c(Cl)cccc1Cl)c1ccc([N+](=O)[O-])cc1,48.8% (inactive)
4,Cc1c(C(=O)CSc2nc3ccccc3c(=O)n2-c2ccccc2)c(=O)n(-c2ccccc2)n1C,-11.3% (inactive)
5,C[N+](C)(C)CCC(=O)N1C/C(=C\c2ccccc2)C(=O)/C(=C/c2ccccc2)C1,-15.7% (inactive)
6,O=C(CCc1ccccc1CO)NCCc1ccccc1,-34.1% (inactive)
7,O=C1CS(=O)(=O)c2ccccc21,-8.8% (inactive)
8,CSc1ccc(NC(=O)Oc2ccc(NC(C)=O)cc2)cc1,22.8% (inactive)
9,CCOC(=O)N/N=C(\Cc1ccccc1)OCC,14.6% (inactive)
10,COC(=O)C1=NOC(Cc2ccccc2)C1 (centres undefined),6.45% (inactive)
11,C=CCOC(=O)CCC(=O)OCC=C,5.8% (inactive)
12,CCN(CC)Cc1c(C)cccc1O,-0.45% (inactive)
13,COc1cccc(N=NN2CCCC2)c1,7.15% (inactive)
14,CCOCCC(C)(OCC)OCC,-3.65% (inactive)
15,COC(=O)/C(=C\c1ccc(N(CCC#N)CCC#N)cc1)NC(=O)c1cc([N+](=O)[O-])ccc1Cl,-21.6% (inactive)
16,COc1ccc(N2C(=O)/C(=C/c3ccc(N(CCC#N)CCC#N)cc3C)N=C2c2cc([N+](=O)[O-])ccc2Cl)cc1,-13.9% (inactive)
17,O=[N+]([O-])c1cccc2c1ccc1nonc12,-15.8% (inactive)
18,CCOc1cc(/C=N/NC(=O)N(c2ccccc2)c2ccccc2)ccc1O,24.6% (inactive)
19,CC(NN(C)C(=S)Nc1ccccc1)c1ccccn1 (centres undefined),-4.75% (inactive)
